In PubChem BioAssay (NCATS):
Results filed as inconclusive are left out. Where a call stands in place of a potency, no number is given. Values without a mark were called inactive. Activity calls are given as the source filed them. Calls follow the shape of the dose curve; as a rule, active = well fitted curve in the direction sought with a large enough effect; inconclusive = small, poorly fitted or top-dose-only effect, or another doubt; inactive = no such curve, though single readings can be large; an effect the other way counts as inactive or inconclusive.

Experiments:
[1] = target: Cellular tumor antigen p53 (Homo sapiens) (UniProt P04637); experiment: Primary qHTS for small molecule compounds that upregulate eGFP-tagged delta133p53alpha (in N-terminal) cells. (AID 2060322); conditions: NCI-H358 eGFP-delta133p53alpha fluorescence, 24 h; activation: stronger effect = higher value; also: nearly all actives have a fitted effect of over 75% in size; also: potency is read from the fitted curve at half-maximal effect
Cellular tumor antigen p53 (Homo sapiens), sequence (P04637 whole entry, looked up): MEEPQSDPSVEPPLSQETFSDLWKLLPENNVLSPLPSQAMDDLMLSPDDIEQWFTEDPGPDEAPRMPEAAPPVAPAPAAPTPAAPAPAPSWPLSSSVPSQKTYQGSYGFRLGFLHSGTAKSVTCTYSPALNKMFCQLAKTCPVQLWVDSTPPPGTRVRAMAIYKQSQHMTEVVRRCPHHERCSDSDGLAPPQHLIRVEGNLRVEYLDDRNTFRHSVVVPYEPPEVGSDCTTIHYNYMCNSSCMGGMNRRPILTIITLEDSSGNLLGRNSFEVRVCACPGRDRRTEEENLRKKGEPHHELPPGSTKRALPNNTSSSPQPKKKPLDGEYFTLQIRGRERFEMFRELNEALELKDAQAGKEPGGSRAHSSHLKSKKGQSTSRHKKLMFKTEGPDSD
Method in brief: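 NCI-H358 cells pre-induced 24 h with 10 ng/ml doxycycline to express N-terminal eGFP-delta133p53alpha, then dosed 24 h at 37C without doxycycline; fixed, Hoechst-stained, GFP intensity by laser scanning cytometry, normalized to DMSO (0%) and 57.5 uM 5-azacytidine (100%).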

[2] = target: Aldehyde dehydrogenase, mitochondrial (Homo sapiens) (UniProt P05091); experiment: qHTS for Inhibitors of the Aldehyde Dehydrogenase Family (ALDH2) Primary screen (AID 2061308); conditions: ALDH2 enzyme inhibition qHTS, 1536-well; series mostly up to 56 µM; also: nearly all actives have a fitted effect of over 55% in size
[3] = target: Retinaldehyde dehydrogenase 3 (Homo sapiens) (UniProt P47895); experiment: qHTS for Inhibitors of the Aldehyde Dehydrogenase Family (ALDH1A3) Primary screen (AID 2061315); conditions: ALDH inhibition qHTS; series mostly up to 56 µM

CC1CCCC(=O)CCC/C=C/c2cc(O)cc(O)c2C(=O)O1 (stereo not given)
activation [1]: 7.14%
Potency [2]: inactive
Potency [3]: inactive

CN1CCCC1CCOC(c1cc2nccc(C(=O)O)c2[nH]1)c1ccccc1Cl (stereo not given)
activation [1]: 4.33%
Potency [2]: inactive
Potency [3]: inactive

C=C(C)[C@@H]1[C@H]2OC(=O)[C@H]1[C@]1(O)C[C@H]3O[C@]34C(=O)O[C@H]2[C@]14C
activation [1]: 4.33%
Potency [2]: inactive
Potency [3]: inactive

CC1=CC2(O)/C=C/C(C)(O)C(O)C(O)/C=C/C(=O)OC23C(=O)NC(CC(C)C)C3C1C (stereo not given)
activation [1]: 0.763%
Potency [2]: inactive
Potency [3]: inactive

CN1CCN(c2nc3ccccc3nc2Cl)CC1
activation [1]: 1%
Potency [2]: inactive
Potency [3]: inactive

CCC1(O)CCC2C3CCC4=CC(=O)CCC4C3CCC21CC (stereo not given)
activation [1]: -2.33%
Potency [2]: inactive
Potency [3]: inactive

COC1CCCC(C)OC(=O)Cc2cc(O)cc(O)c2C(=O)C1 (stereo not given)
Potency [1]: 16.6 µM (active)
Potency [2]: inactive
Potency [3]: inactive

OCc1nnc2n1-c1ccc(Cl)cc1C(c1ccccc1Cl)=NC2
activation [1]: -3.67%
Potency [2]: inactive
Potency [3]: inactive

C/C=C(\C)C(=O)O[C@H]1[C@H](OC(C)=O)[C@]2(CO)[C@H](O)[C@H](O)[C@]3(C)C(=CCC4[C@@]5(C)CC[C@H](O[C@@H]6O[C@H](C(=O)O)[C@@H](O)[C@H](O[C@@H]7OC[C@H](O)[C@H](O[C@@H]8OC[C@H](O)[C@H](O)[C@H]8O)[C@H]7O)[C@H]6O[C@@H]6O[C@H](CO)[C@@H](O)[C@H](O)[C@H]6O)C(C)(C)C5CC[C@]43C)[C@@H]2CC1(C)C (stereo not given in full)
activation [1]: -3.05%
activity change, negative = inhibition [2]: 1.02% [at 11.2 µM]
activity change, negative = inhibition [3]: 2.55% [at 11.2 µM]

CO[C@H]1C[C@H](O[C@H]2CC[C@@]3(C)C(=CCC4C3CC[C@]3(C)[C@@H](C5=CC(=O)OC5)CC[C@]43O)C2)O[C@@H](C)[C@@H]1O[C@@H]1O[C@H](CO[C@@H]2O[C@H](CO)[C@@H](O)[C@H](O)[C@H]2O)[C@@H](O)[C@H](O)[C@H]1O (stereo not given in full)
activation [1]: 0%
Potency [2]: inactive
Potency [3]: inactive

CC12CCC3C(C1)c1c(cc(O)c(C(=O)c4ccccc4)c1OC3(C)C)O2 (stereo not given)
activation [1]: -17.6%
Potency [2]: inactive
Potency [3]: inactive

CC(=O)OC[C@]12C[C@H](OC(=O)CC(C)C)C(C)=C[C@H]1O[C@@H]1[C@H](O)[C@@H](OC(C)=O)[C@@]2(C)[C@@]12CO2
Potency [1]: 0.0828 µM (active)
Potency [2]: inactive
Potency [3]: inactive

COC(=O)CC1CC2(C(=O)c3c(O)cccc3C2(O)C(=O)OC)C(C)O1 (stereo not given)
activation [1]: 8.4%
Potency [2]: inactive
Potency [3]: inactive

C[C@@]1(CO)[C@H](O)CC[C@@]2(C)[C@H]1CC[C@H]1C[C@@H]3C[C@@]12CC[C@]3(O)CO
activation [1]: -3.82%
Potency [2]: inactive
Potency [3]: inactive

CC1=CC2/C=C(\C)CCC(O)C(O)/C=C/C(=O)C23C(=O)NC(CC(C)C)C3C1C (stereo not given)
Potency [1]: 13.1 µM (active)
Potency [2]: inactive
Potency [3]: inactive

C=C(C)[C@@]12O[C@@H]1[C@@]1(C)C(=C[C@H]2O)CC[C@@H](O)[C@@H]1C
activation [1]: 8.4%
Potency [2]: inactive
Potency [3]: inactive

COC[C@]12CN(C)C3C4[C@H](OC)[C@H]1C3(C(OC)C[C@H]2O)[C@H]1C[C@@]2(O)[C@H](OC(=O)c3ccccc3)[C@@H]1[C@]4(O)[C@@H](O)[C@@H]2OC (stereo not given in full)
activation [1]: -0.333%
Potency [2]: inactive
Potency [3]: inactive

N#CC(O[C@@H]1O[C@H](CO)[C@@H](O)[C@H](O)[C@H]1O)c1ccccc1 (stereo not given in full)
activation [1]: 13%
Potency [2]: inactive
Potency [3]: inactive

C[C@@H]1CCC2[C@@H](C)C(=O)OC3O[C@@]4(C)CCC1[C@]32OO4 (stereo not given in full)
activation [1]: 37.5%
Potency [2]: inactive
Potency [3]: inactive

Fc1cc(F)c2c(c1)[C@H]1C=CC[C@H]1C(c1cccnc1)N2 (stereo not given in full)
activation [1]: 2.39%
Potency [2]: inactive
Potency [3]: inactive

Clc1ccc([C@]23CNC[C@H]2C3)cc1Cl
activation [1]: -21.7%
Potency [2]: inactive
Potency [3]: inactive

CC(C)(O)[C@H]1O[C@H]2CC[C@@]3(C)[C@@](O)(CC[C@H]4Cc5c([nH]c6ccccc56)[C@@]43C)C2=CC1=O
activation [1]: 3.82%
Potency [2]: inactive
Potency [3]: inactive

Cc1ccccc1C1=CCN(C)CC1
activation [1]: 1.67%
Potency [2]: inactive
Potency [3]: inactive

CCC(C)(C#N)O[C@@H]1O[C@H](CO)[C@@H](O)[C@H](O)[C@H]1O (stereo not given in full)
activation [1]: 16.8%
Potency [2]: inactive
Potency [3]: inactive

C=C1C(=O)OC2/C=C(\COO)CC/C=C(\COC(C)=O)CC(OC(=O)C(C)CC)C12 (stereo not given)
Potency [1]: 9.28 µM (active)
Potency [2]: inactive
Potency [3]: inactive
